Hits are enriched below; roughly 6% of the tested compounds scored in any of these assays.
D1 antagonist – Antagonist of Human D 1 Dopamine Receptor: qHTS; D(1A) dopamine receptor (Homo sapiens), P21728; 360,000 compounds, 3.2% hits; activity change, negative = inhibition, % at 10 µM; HEK293 TREx D1 cells, calcium flux, dopamine EC80; active compounds read low; in the data active = activity change below about -30%; note: % is set by controls: 0 for no effect and ±100 for the full control effect
Target sequence (P21728 whole entry, looked up): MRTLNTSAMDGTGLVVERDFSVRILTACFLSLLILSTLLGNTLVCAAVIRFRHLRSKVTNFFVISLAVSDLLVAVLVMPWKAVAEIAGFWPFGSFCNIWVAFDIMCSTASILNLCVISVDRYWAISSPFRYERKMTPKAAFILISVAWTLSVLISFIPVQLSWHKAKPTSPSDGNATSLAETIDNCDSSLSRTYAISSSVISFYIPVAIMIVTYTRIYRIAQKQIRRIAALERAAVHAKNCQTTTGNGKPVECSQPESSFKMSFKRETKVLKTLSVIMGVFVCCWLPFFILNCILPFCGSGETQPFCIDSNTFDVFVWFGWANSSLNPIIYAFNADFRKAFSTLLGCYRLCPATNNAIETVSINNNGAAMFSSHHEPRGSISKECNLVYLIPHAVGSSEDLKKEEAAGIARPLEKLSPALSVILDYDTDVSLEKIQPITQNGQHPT
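Allosteric or orthosteric antagonism assessed as attenuation of the calcium response to EC80 dopamine, added 180 s after compound, in induced HEK293 Trex D1 cells loaded with no-wash calcium dye.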
D3 ag – qHTS of D3 Dopamine Receptor Agonist: qHTS; D3R DiscoveRx beta-arrestin cells, luminescence, 90 min; D(3) dopamine receptor (Homo sapiens), P35462; 410,000 compounds, 0.58% hits; max activation, %; in the data active = max activation above about 30%; note: 0% is about no effect
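Agonist mode: compounds and dopamine controls were applied to plated cells for 90 min at 37 degrees C after an overnight attachment at 1500 cells/well. Luminescent read-out followed 30 - 60 minutes at room temperature with DiscoveRx detection reagent.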
D1 agonist – Allosteric Agonists of the Human D1 Dopamine Receptor: qHTS. D(1A) dopamine receptor (Homo sapiens), P21728. HEK293 T-REx D1 cells, calcium flux, agonist mode. 360,000 compounds, 1% hits. activation, % at 2 µM; in the data active = activation above about 30%; note: 0% is about no effect
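Tetracycline-induced HEK293 TREx D1 cells, force-coupled to calcium signalling, were dye-loaded with a no-wash calcium kit. Compound was pin-added after a 10 s baseline. Fluorescence was read kinetically at 1 cycle/s for 180 s, with calcium rises flagged as agonism.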
D3 antag – qHTS of D3 Dopamine Receptor Antagonist: qHTS; D(3) dopamine receptor (Homo sapiens), P35462; D3R cells, DiscoveRx beta-arrestin luminescence, antagonist mode; active compounds read low; max response, negative = inhibition, %; 360,000 compounds, 2.5% hits; AID 652054, 2013; in the data active = max response below about -50%; inconclusive = no clear call, values can overlap the other calls; note: % is set by controls: 0 for no effect and ±100 for the full control effect
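Cells expressing the human receptor were seeded at 1500 cells/well, incubated overnight at 37 degrees C in 5% CO2, then exposed to library compounds with dopamine controls for 90 minutes at 37 degrees C before luminescent detection.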
D1 potentiator – Potentiators of Human D1 Dopamine Receptor: qHTS; D(1A) dopamine receptor (Homo sapiens), P21728; HEK293 TREx D1 cells, calcium flux, dopamine EC20 potentiation; potentiation, % at 10 µM; 360,000 compounds, 0.036% hits; in the data active = potentiation above about 30%; note: 0% is about no effect
An asterisk follows results filed as active; ? = inconclusive; . = no result shown; ! = not active in a repeat.

SMILES | D1 antagonist | D3 ag | D1 agonist | D3 antag | D1 potentiator
O=C(CSc1nccn1-c1ncc(C(F)(F)F)cc1Cl)c1ccc(Cl)cc1 | -1.8 | 0.5 | 0.1 | -106.8* | -1.2
CN1CCN(C2=Cc3cc(Cl)ccc3Sc3cc(F)ccc32)CC1 | -8.7 | -19.5 | -0.3 | -8.4 | -4.2
C=CCn1c(SCCCC)nc(O)cc1=O | -14.6 | 1.7 | 79.5* | -3.4 | 3.6
CCOc1ccc(C2C(C#N)=C(N)Oc3cc(C)n(Cc4ccco4)c(=O)c32)cc1OC (stereo unspecified) | -0.6 | 2.7 | 1.8 | -52.6* | -1.1
COc1ccc(Cl)cc1C(=O)NNC(=S)NC(=O)c1cc(-c2ccc(Cl)cc2)nc2ccccc12 | -9.4 | -5.2 | 10.1 | -60.9* | 4.5
O=C(CCNC(=O)Cn1cnc2ccccc2c1=O)NCC1COc2ccccc2O1 (stereo unspecified) | 4.9 | 5.7 | -0.7 | -57.9* | -9.8
O=C(N/N=C/c1cccc([N+](=O)[O-])c1O)C(O)(c1ccccc1)c1ccccc1 | -6.2 | -22.8 | 0.9 | -71.3* | -1.4
CC1=C(C)C(=O)N(c2ccccn2)C1=O | 5.9 | 7.1 | 0.9 | -25.0 | 3.4
O=C(O)CCCNc1cc(N2CCN(C(=O)c3ccco3)CC2)c2noc3c2c1C(=O)c1ccccc1-3 | 4.5 | 6.2 | 1.2 | 3.3 | -2.9
COC(=O)C1=C(C)NC(C)=C(C(=O)OCCN(C)Cc2ccccc2)C1c1cccc([N+](=O)[O-])c1 (stereo unspecified) | -34.7* | -73.5 | 0.3 | -51.1* | -5.3
O=C(O)c1ccccc1-c1ccc(C=c2sc3nc4cc(Br)cnc4n3c2=O)o1 | . | -10.1 | . | -55.5* | .
COc1cccc(NC(=O)CC2Oc3ccccc3NC2=O)c1 (stereo unspecified) | -3.2 | 3.6 | 0.2 | -8.1 | -1.9
Cc1ccc(C)c(S(=O)(=O)C(C#N)c2nc3ccccc3nc2N2CCOCC2)c1 (stereo unspecified) | 21.2 | -0.4 | 7.6 | 0.0 | -2.0
COc1nnc(-c2ccc(N3CCOCC3)c(NC(=O)c3ccco3)c2)c2ccccc12 | -91.6* | -4.2 | 0.2 | 0.7 | -2.0
CN(C)CCNC(=O)c1ccc(COc2ccc(Cl)cc2Cl)cc1 | -64.4* | -18.5 | 94.6* | -28.7 | -18.4
COC(=O)c1sc(C(C)(C)C)cc1CS(=O)(=O)c1ccc(Cl)cc1 | -40.2* | -6.3 | 2.1 | 18.4 | -4.9
CN(CCOc1ccc(Cl)cc1)C(=O)c1cc(-c2ccco2)nc2ccccc12 | -13.8 | 42.0* | 2.8 | 17.1 | -7.2
CCCCn1c(=N)n(CCOc2ccc(C)cc2)c2ccccc21 | 32.2 | 4.5 | 50.4* | 14.7 | -2.6
CN(C)c1nc(NCc2ccccc2)nc(SCC(=O)Nc2ccc(Cl)c(Cl)c2)n1 | 8.1 | 46.5* | 6.4 | 41.1 | 2.4
CCN1CCCC1CN(Cc1cc2ccc(C)cc2[nH]c1=O)C(=S)Nc1ccc(F)cc1 (stereo unspecified) | 24.0 | -24.5 | 1.6 | -82.4* | -3.3
Cc1cc(C)c(S(=O)(=O)NCc2ccc3c(c2)cc(C)n3C)c(C)c1 | -37.0* | -5.2 | -2.4 | -22.1 | -8.3
O=C(NC(=S)Nc1ccccc1)c1cc(-c2ccccc2)nc2ccccc12 | 13.9 | -8.8 | 3.7 | -125.1* | -0.5
COc1cc(N2N=C(c3ccccc3)CC2c2ccccc2)c(C=O)cc1C=O (stereo unspecified) | 12.0 | -6.0 | -2.1 | -10.1 | 0.7
CCOC(=O)c1cc[nH]c1C | -4.5 | -1.6 | 3.7 | 3.0 | -2.2
O=C(/C=C/c1cccc([N+](=O)[O-])c1)NC(=S)Nc1ccc(CN2CCOCC2)cc1 | -1.4 | -56.2 | 6.8 | -58.4* | -7.1
SMILES | D1 antagonist | D3 ag | D1 agonist | D3 antag | D1 potentiator
COc1ccccc1N1CCN(CC(O)COc2ccc(C)cc2C(C)(C)C)CC1 (stereo unspecified) | 1.3 | -10.4 | 1.6 | . | -2.5
C=C(C)CSc1nc2sc3c(c2c(=O)n1Cc1ccccc1)CC(C)(CC)OC3 (stereo unspecified) | -9.5 | -9.3 | 0.1 | . | -2.0
Cc1ccc(C(=O)NC(=S)Nc2ccc(Oc3ccc(Cl)cc3)cc2)cc1 | -24.6 | -11.7 | 10.3 | 7.8 | 0.3
CCN(CC(=O)Nc1c(F)cccc1F)C(=O)/C=C/c1cn(Cc2ccccc2)nc1-c1cccnc1 | -1.2 | -6.1 | 0.7 | -5.0 | -2.9
Cc1csc(NC(=O)C2CCN(S(=O)(=O)c3ccccc3F)CC2)n1 | -37.7* | -5.2 | 23.7 | -19.4 | -11.0
O=C(CSc1cn(CC(=O)N2CCCC2)c2ccccc12)Nc1ccccc1C(F)(F)F | -44.3* | 9.6 | 0.2 | . | -7.0
CCC(C)NCCOCCOc1ccc(Br)cc1 (stereo unspecified) | 3.5 | -12.4 | 4.6 | -17.1 | -8.8
CCOC(=O)N1CCN(S(=O)(=O)N2CCCC(C(=O)NCCc3ccc(OC)c(OC)c3)C2)CC1 (stereo unspecified) | -27.4 | -2.8 | 0.4 | 2.3 | -5.7
O=C(c1ccco1)N1CCc2[nH]nc(-c3ccc(Cl)cc3)c2C1 | -30.4* | 2.7 | 2.8 | -14.6 | 0.9
Cc1sc2ncn(CC(=O)Nc3ccc(C(C)C)cc3)c(=O)c2c1S(=O)(=O)N1CCN(c2ncccn2)CC1 | -60.8* | 6.8 | 1.4 | . | -0.3
COc1cccc(NC(=O)CSc2nc(C)c(Cc3ccccc3)c(=O)[nH]2)c1 | -72.8* | 8.9 | 1.9 | . | -0.7
CCc1[nH]nc2c1C(c1cccnc1)C(C#N)=C(N)O2 (stereo unspecified) | -6.2 | -2.1 | 0.0 | -21.2 | 1.6
c1cc(CN2CCCCC2)cc(OCCCNc2nc3ccccc3s2)c1 | . | -79.5 | . | -75.0* | .
Cc1nc2scc(-c3ccccc3)c2c(=O)n1N | -2.8 | 5.3 | 0.3 | -15.0 | -0.9
O=C(COc1ccccc1)NCC1(N2CCCCC2)CCCCC1 | -66.1* | -7.2 | -1.3 | 2.0 | 3.2
CC(=O)Nc1cc(-c2ccsc2)cn2c(-c3ccc(F)cc3)cnc12 | . | 1.6 | . | 14.5 | .
Cc1nnc(NCc2ccc(F)cc2)c2c1nnn2Cc1ccccc1Cl | 3.1 | 5.4 | 2.0 | . | -1.0
Cc1c(C(=O)NCCN(C)C)sc2nc3n(c(=O)c12)CCC3 | 7.6 | -9.0 | 1.5 | . | 2.7
COCC1CCN(C(=O)c2cc(COc3ccc(-n4cncn4)cc3)on2)CC1 | -35.6* | 2.0 | 2.0 | 4.4 | -1.0
CC1=NN(c2ccccc2)C(=O)C1(C)[N+](=O)[O-] (stereo unspecified) | 8.8 | -6.4 | 1.9 | 32.7 | -0.8
Clc1ccc(CN2CC[C@H]3C=CCc4cccc(c43)C2)cc1 | . | -12.7 | -0.8 | -84.3* | -1.9
COC(=O)c1ccc(Cn2cnc3c(Cl)ncnc32)cc1 | . | 1.7 | . | 0.9 | .
Cc1ccc(Cn2c(C(C)Nc3nc(-c4ccc(Cl)cc4)cs3)nc3cc(C(=O)NCCCO)ccc32)cc1 (stereo unspecified) | . | -0.5 | . | 14.1 | .
C=CCn1c(O)c(N=Nc2ccccc2)c2ccccc21 | 10.4 | -12.4 | 6.0 | -11.6 | 13.7
NS(=O)(=O)c1ccc(CCNC(=O)c2ccc(NS(=O)(=O)c3ccc4[nH]c(=O)[nH]c4c3)cc2)cc1 | -2.5 | 1.3 | 1.1 | 15.4 | -7.8
CCC(=O)N1CCCC(C(=O)c2ccc(-c3ccccc3)cc2)C1 (stereo unspecified) | -30.3* | -3.5 | 4.8 | 11.8 | -6.0
